Among all 340,000 compounds or so, about 1,000 (0.29%) were called active. No stated cut-off is given here; in the data, inconclusive means inhibition above about 29% without an active follow-up result; inactive means below that. These entries were drawn from the full list. Entries with a potency or affinity are not part of this list.
Target: Genome polyprotein (Dengue virus type 2 (strain 16681-PDK53)) (UniProt P29991)
Experiment: flavivirus cap methylation enzyme inhibition – biochemical, confirmation dose response, primary screen (AID 588689)
Details: Dengue-2 NS5 methyltransferase capping enzyme assay, at 25 µM, stronger effect = higher value

Chain of Genome polyprotein (Dengue virus type 2 (strain 16681-PDK53)) (P29991 whole entry, looked up): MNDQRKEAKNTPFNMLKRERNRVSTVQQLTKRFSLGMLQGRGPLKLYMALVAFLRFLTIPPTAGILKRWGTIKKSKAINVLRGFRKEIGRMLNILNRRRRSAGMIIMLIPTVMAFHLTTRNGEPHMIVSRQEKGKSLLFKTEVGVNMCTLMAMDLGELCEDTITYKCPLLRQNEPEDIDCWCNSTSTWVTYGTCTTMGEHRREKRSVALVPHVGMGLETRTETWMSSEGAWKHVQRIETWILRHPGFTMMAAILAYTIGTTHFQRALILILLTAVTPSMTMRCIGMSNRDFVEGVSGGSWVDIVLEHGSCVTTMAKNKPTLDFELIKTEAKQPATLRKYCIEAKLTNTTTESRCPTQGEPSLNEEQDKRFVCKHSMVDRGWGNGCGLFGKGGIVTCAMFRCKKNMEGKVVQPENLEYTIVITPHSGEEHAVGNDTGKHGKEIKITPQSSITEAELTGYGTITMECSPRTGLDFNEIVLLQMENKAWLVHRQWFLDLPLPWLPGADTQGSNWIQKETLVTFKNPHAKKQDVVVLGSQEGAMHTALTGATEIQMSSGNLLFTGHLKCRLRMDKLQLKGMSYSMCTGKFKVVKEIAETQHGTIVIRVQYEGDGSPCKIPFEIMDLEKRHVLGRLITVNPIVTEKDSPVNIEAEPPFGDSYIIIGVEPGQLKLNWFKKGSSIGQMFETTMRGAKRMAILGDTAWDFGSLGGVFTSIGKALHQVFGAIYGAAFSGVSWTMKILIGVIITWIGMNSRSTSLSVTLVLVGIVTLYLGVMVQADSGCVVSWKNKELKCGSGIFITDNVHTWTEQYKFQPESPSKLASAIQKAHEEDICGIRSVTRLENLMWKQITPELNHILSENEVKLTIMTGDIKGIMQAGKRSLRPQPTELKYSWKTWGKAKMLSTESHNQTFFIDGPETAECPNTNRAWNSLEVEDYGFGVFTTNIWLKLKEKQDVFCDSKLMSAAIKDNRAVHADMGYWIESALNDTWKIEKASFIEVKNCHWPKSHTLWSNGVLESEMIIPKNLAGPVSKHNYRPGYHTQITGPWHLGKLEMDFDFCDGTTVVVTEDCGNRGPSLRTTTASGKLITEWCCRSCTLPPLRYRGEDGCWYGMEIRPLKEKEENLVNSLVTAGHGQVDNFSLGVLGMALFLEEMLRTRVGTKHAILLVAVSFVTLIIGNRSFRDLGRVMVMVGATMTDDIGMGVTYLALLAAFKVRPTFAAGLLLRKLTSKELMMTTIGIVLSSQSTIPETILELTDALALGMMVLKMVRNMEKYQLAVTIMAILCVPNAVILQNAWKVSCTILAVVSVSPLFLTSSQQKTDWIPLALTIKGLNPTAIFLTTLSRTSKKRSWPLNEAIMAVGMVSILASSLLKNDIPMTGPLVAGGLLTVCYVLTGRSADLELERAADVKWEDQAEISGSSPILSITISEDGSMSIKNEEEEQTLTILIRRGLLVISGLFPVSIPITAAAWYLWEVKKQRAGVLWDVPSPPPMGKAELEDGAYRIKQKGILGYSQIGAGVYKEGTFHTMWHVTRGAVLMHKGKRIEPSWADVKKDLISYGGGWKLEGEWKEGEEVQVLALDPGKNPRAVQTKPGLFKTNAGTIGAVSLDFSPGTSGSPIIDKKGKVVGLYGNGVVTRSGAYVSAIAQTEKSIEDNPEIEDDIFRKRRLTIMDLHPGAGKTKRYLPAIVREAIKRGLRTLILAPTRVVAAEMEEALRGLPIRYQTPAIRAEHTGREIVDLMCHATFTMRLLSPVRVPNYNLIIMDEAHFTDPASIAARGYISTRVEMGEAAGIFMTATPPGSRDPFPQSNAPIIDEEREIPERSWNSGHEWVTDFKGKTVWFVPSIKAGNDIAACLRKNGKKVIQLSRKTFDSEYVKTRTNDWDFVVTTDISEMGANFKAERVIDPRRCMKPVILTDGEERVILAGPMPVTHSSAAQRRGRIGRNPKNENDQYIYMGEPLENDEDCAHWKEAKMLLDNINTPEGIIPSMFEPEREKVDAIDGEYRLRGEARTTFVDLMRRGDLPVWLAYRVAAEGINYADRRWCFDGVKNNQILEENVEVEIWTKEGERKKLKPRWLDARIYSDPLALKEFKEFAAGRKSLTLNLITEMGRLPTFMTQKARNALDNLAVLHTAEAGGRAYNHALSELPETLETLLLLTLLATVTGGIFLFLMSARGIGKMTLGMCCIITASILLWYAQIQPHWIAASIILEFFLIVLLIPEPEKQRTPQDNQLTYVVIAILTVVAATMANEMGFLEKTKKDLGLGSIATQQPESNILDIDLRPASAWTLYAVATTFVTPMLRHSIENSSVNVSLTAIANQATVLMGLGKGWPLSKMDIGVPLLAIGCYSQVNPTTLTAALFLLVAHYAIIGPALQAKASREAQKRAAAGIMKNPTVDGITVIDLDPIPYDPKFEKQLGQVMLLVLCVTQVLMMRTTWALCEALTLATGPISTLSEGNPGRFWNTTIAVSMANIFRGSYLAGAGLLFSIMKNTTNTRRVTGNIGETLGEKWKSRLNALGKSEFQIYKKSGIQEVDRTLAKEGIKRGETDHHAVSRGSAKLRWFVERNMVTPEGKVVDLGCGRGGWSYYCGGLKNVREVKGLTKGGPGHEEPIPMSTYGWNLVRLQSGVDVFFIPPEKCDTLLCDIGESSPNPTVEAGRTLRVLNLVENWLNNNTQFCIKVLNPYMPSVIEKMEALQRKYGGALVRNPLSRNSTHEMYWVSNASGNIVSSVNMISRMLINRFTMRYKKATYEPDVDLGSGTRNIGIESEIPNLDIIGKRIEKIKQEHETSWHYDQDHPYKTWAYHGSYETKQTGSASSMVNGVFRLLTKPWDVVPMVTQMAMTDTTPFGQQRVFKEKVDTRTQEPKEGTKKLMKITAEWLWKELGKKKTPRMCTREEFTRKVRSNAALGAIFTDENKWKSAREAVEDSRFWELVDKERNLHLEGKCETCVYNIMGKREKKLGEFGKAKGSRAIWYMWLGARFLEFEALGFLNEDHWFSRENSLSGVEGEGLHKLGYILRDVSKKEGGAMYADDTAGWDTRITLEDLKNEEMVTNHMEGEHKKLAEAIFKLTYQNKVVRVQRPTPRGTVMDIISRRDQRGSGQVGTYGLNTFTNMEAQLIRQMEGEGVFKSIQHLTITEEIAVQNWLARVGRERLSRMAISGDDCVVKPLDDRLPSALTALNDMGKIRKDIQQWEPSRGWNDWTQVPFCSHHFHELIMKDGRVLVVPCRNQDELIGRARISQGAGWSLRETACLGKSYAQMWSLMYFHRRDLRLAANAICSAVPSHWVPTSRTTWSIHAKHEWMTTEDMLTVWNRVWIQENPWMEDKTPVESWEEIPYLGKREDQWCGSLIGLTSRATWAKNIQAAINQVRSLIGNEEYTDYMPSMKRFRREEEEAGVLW

Row | Structure (SMILES) | inhibition | inhibition (measured here: pilot screen replicate inhibition) [%]
1 | O=c1[nH]nc(-c2ccc(F)cc2)cc1Cc1ccccc1 | -7.66% (inactive) | –
2 | N#C/C(=C\c1ccccc1OCc1ccc(C(=O)O)cc1)C(=O)Nc1ccc(O)cc1 | 27% (inactive) | –
3 | COc1ccc(NC(=O)/C(C#N)=C\c2ccc(OCc3ccc(C(=O)O)cc3)c(OC)c2)cc1 | -8.98% (inactive) | –
4 | O=C(NCCCN1CCOCC1)c1ccc(S(=O)(=O)Nc2ccccc2)cc1 | -4.34% (inactive) | –
5 | Cc1ccc(NC(=O)Nc2cc(C)on2)cc1 | -0.74% (inactive) | –
6 | CCNc1nc(SC(C(C)=O)C(C)=O)nc(N(C)C)n1 | -1.07% (inactive) | –
7 | COc1ccc([N+](=O)[O-])cc1NCC(=O)Nc1cccc(S(=O)(=O)N2CCCC2)c1 | -0.72% (inactive) | –
8 | O=C1C(c2ccncc2)=C(O)c2ccccc21 | 2.03% (inactive) | –
9 | O=C1C(c2c(O)[nH]c3ccccc23)=Nc2ccccc21 | -46.9% (inactive) | –
10 | Clc1ccc(-c2nsc(N3CCOCC3)n2)c(Cl)c1 | -8.96% (inactive) | –
11 | Cc1cc(C)c(NC(=O)CNC(=O)COC(=O)/C=C/c2cccs2)c(C)c1 | -7.3% (inactive) | –
12 | CCc1nnc(NS(=O)(=O)c2ccc(NC(=S)NC(=O)/C=C/c3ccc(OC)cc3)cc2)s1 | -1.6% (inactive) | –
13 | CCc1nnc(NS(=O)(=O)c2ccc(NC(=S)NC(=O)/C=C/c3ccc([N+](=O)[O-])cc3)cc2)s1 | 9.83% (inactive) | –
14 | CCc1nnc(NS(=O)(=O)c2ccc(NC(=O)/C=C/c3ccc(F)cc3)cc2)s1 | 3.59% (inactive) | –
15 | CCc1nnc(NS(=O)(=O)c2ccc(NC(=S)NC(=O)/C=C/c3ccccc3)cc2)s1 | 8.99% (inactive) | –
16 | CC(C)NC1(C#N)CCN(Cc2ccccc2)CC1 | 0% (inactive) | –
17 | CCOc1ccc(Nc2nc(C)cc(C)c2C#N)cc1 | 0% (inactive) | –
18 | COC(=O)c1sc(N)c(C(=O)OC)c1COC(=O)CNS(=O)(=O)c1cccc(C#N)c1 | -1.45% (inactive) | –
19 | COC(=O)c1cc(C)c(C)cc1NC1OC(CO)C(O)C1O (configuration not stated) | -9.68% (inactive) | –
20 | C[C@H](CO)N1C[C@H](C)[C@@H](CN(C)C(=O)c2cnccn2)Oc2cc(C#CCC3CCCC3)ccc2S1(=O)=O | -16.2% (inactive) | –
21 | O=C(NCc1ccccc1)N1CCC(CO)(CCc2ccccc2)CC1 | 5.32% (inactive) | –
22 | CC(C)C1Nc2ccc(S(N)(=O)=O)cc2C2C=CCC21 (configuration not stated) | 16% (inactive) | –
23 | O=C(O)C1Nc2c(Cl)cc(Cl)c(Cl)c2C2C=CCC12 (configuration not stated) | 8.87% (inactive) | –

Row | Structure (SMILES) | inhibition | inhibition (measured here: pilot screen replicate inhibition) [%]
24 | CCOC(=O)N1CCC(NC(=O)CCS(=O)(=O)c2ccc3c(c2)CCN3C(C)=O)CC1 | 0% (inactive) | –
25 | CCOC(=O)c1c(C)oc2c1cc(O)c1ccccc12 | 18.5% (inactive) | –
26 | CCOC(=O)/C=C(\C)Sc1cc(=O)oc2ccccc12 | -12.1% (inactive) | –
27 | O=C(O)COc1ccc(/C=C/C(=O)c2ccc3ccccc3c2)cc1 | 21.6% (inactive) | –
28 | CCOc1ccc(/C=C/C(=O)c2ccccc2)cc1 | -8.48% (inactive) | –
29 | CCOC(=O)c1[nH]nc2c1C(=O)N(Cc1ccccc1)C2=O | -0.68% (inactive) | –
30 | CCCCNC(=O)c1sc2ncnc(N3CCc4ccccc4C3)c2c1C | -8.03% (inactive) | –
31 | Cc1cccc(NC(=S)N(Cc2ccc(Cl)cc2)Cc2ccc(C(=O)O)cc2)c1 | -0.79% (inactive) | –
32 | Cc1cc(C)cc(NC(=S)N(Cc2ccc(Br)cc2)Cc2ccc(C(=O)O)cc2)c1 | -6.24% (inactive) | –
33 | CC1CCCN(C(=O)CCNC(=O)Cn2cnc3ccccc3c2=O)C1 (configuration not stated) | -2.67% (inactive) | –
34 | COc1ccc(S(=O)(=O)Oc2ccc3ccccc3c2)cc1 | 0.73% (inactive) | –
35 | NS(=O)(=O)c1ccc(Sc2ccc3ccccc3c2)nc1 | -5.01% (inactive) | –
36 | COC(=O)c1ccc(NC(=O)C(=O)N2CCN(C(=S)Nc3cccc(C)c3C)CC2)cc1 | -4.36% (inactive) | –
37 | COc1ccc(NC(=O)Cc2c(C(=O)O)n(C)c3ccccc23)cc1OC | -17.2% (inactive) | –
38 | C[C@H](CO)N1C[C@H](C)[C@@H](CN(C)C(=O)Nc2ccccc2)Oc2c(NC(=O)Cc3ccccc3)cccc2C1=O | -4% (inactive) | –
39 | COC(=O)c1c(C(=O)OC)c2ccccn2c1C(=O)c1ccccc1 | -4.66% (inactive) | –
40 | COC(=O)c1cc2c(-c3ccccc3)cc3ccccn3c-2c1C(=O)OC | 27.1% (inactive) | –
41 | COc1ccc(CN(C)C(C)C(=O)Nc2ccc(S(=O)(=O)N3CCCCC3)cc2)cc1F (configuration not stated) | 0.37% (inactive) | –
42 | CSCCC(C(=O)OCC(=O)c1ccc(C)c(C)c1)N1C(=O)c2cc(Cl)c(Cl)cc2C1=O (configuration not stated) | 10.7% (inactive) | –
43 | O=C1NCCCC2c3c(cc(Br)c(O)c3Br)OC12N1CCCCC1 (configuration not stated) | 10.4% (inactive) | –
44 | O=C1NCCCC2c3c(cc(Br)c(O)c3Br)OC12N1CCOCC1 (configuration not stated) | 17% (inactive) | -2.28
45 | CCOC(=O)C(NC(=O)Cc1ccccc1)(Nc1cc(C)on1)C(F)(F)F (configuration not stated) | -5.64% (inactive) | –
46 | CCCn1c(SCC(=O)c2[nH]c(C)c(C(C)=O)c2C)n[nH]c1=O | -15.1% (inactive) | –

Row | Structure (SMILES) | inhibition | inhibition (measured here: pilot screen replicate inhibition) [%]
47 | COc1ccc(CCNC(=O)C2CC(c3ccc([N+](=O)[O-])cc3)=NO2)cc1 (configuration not stated) | 2.79% (inactive) | –
48 | CN(C1CCCCC1)S(=O)(=O)c1cn(C)c(=O)n(C)c1=O | -3.31% (inactive) | –
49 | O=C(NN=Cc1ccc(O)cc1)c1ccccc1NS(=O)(=O)c1cccs1 | 2.92% (inactive) | –
50 | COc1cc(C=NNC(=O)c2ccccc2NS(=O)(=O)c2cccs2)cc(OC)c1O | 2.21% (inactive) | –
51 | O=c1cc(-c2nn[nH]n2)[nH]c(=O)[nH]1 | -0.8% (inactive) | –
52 | O=C(CN1C(=O)c2cccc([N+](=O)[O-])c2C1=O)N1CCc2ccccc2C1 | -5.49% (inactive) | –
53 | O=c1c(C(c2ccc(Br)cc2)c2c(O)nc3n(c2=O)CCS3)c(O)nc2n1CCS2 | 11.7% (inactive) | –
54 | O=c1c(C(c2ccc(O)cc2)c2c(O)nc3n(c2=O)CCCS3)c(O)nc2n1CCCS2 | 60.7% (inactive) | –
55 | O=c1c(C(c2ccc(Cl)cc2)c2c(O)nc3n(c2=O)CCS3)c(O)nc2n1CCS2 | 3.89% (inactive) | –
56 | O=c1c(C(c2ccc(F)cc2)c2c(O)nc3n(c2=O)CCS3)c(O)nc2n1CCS2 | -0.78% (inactive) | –
57 | O=Cc1ccc(F)c([B-](F)(F)F)c1 | -5.86% (inactive) | –
58 | COc1ccc(N2CC(C(=O)NC3CCCCC3)CC2=O)cc1 (configuration not stated) | -15.2% (inactive) | –
59 | NC(=S)N=Nc1c(O)[nH]c2ccccc12 | -8.45% (inactive) | –
60 | NC(=S)N=Nc1c(O)[nH]c2ccc(F)cc12 | 1.93% (inactive) | –
61 | Cc1ccc(C)c(S(=O)(=O)NC2CCSC2=O)c1 (configuration not stated) | 0% (inactive) | –
62 | COc1ccc(NS(=O)(=O)c2cc(NC(=O)c3cccc(OCc4c(C)noc4C)c3)ccc2OC)cc1 | -4.53% (inactive) | –
63 | Clc1ccc(Oc2nc(Oc3ccc(Cl)cc3)nc(N3CCOCC3)n2)cc1 | 5.62% (inactive) | –
64 | CC(NC(=O)C12CC3CC(CC(C3)C1)C2)C(=O)N/N=C/C1=C(N2CCOCC2)C(=C\c2ccccc2)/CC1 (configuration not stated) | -2.59% (inactive) | –
65 | CN(C)c1cccc2c1C(=O)c1ccccc1C2=O | 2.91% (inactive) | –
66 | CN(CCO)C(=O)c1cccc2c1-c1ccccc1C2=O | 2.07% (inactive) | –
67 | Cc1nnc(NC(=O)CSc2nnc(CCNC(=O)c3ccccc3F)n2C)s1 | -9.78% (inactive) | –
68 | Cc1oc2c(O)c(O)ccc2c(=O)c1-c1ccccc1 | 1.39% (inactive) | –
69 | Cc1cc(=O)oc2c(O)c(O)ccc12 | 0.73% (inactive) | –

Row | Structure (SMILES) | inhibition | inhibition (measured here: pilot screen replicate inhibition) [%]
70 | O=C(O)c1cccc(O)c1O | 2.93% (inactive) | –
71 | O=C1c2ccccc2C(=O)c2c1ccc(O)c2O | 0% (inactive) | –
72 | CC(C)(Oc1ccc(Cl)cc1)C(=O)Nc1ccc2oc(-c3ccncc3)nc2c1 | 2.08% (inactive) | –
73 | COc1cc(C)c(S(=O)(=O)NCc2ccc3c(c2)OCO3)cc1C | -1.39% (inactive) | –
74 | Cc1nn(-c2ccccc2)nc1CNC(=O)C(C)Cc1ccccc1 (configuration not stated) | -2.38% (inactive) | –
75 | O=C(C1=C[C@H](C2CCCCC2)C[C@H](OCc2ccc(CO)cc2)O1)N1CCOCC1 | -6.54% (inactive) | –
76 | Cc1c(CC(=O)N[C@@H](C)C(=O)O)c(=O)oc2c(C)c3occ(-c4ccccc4)c3cc12 | -0.65% (inactive) | –
77 | CCCC(NC(=O)Cc1c(C)c2cc3c(C)c(C)oc3c(C)c2oc1=O)C(=O)N[C@@H](Cc1ccccc1)C(=O)O (some centres not stated) | 1.45% (inactive) | –
78 | CSC[C@H](NC(=O)Cc1c(C)c2cc3c(C)c(C)oc3cc2oc1=O)C(=O)N[C@@H](Cc1ccccc1)C(=O)O | 1.4% (inactive) | –
79 | CCCCC(NC(=O)Cc1c(C)c2cc3c(C)c(C)oc3c(C)c2oc1=O)C(=O)O (configuration not stated) | 1.31% (inactive) | –
80 | CCCOc1ccc(NC(=O)CC2C(=O)N(CC)C(=S)N2Cc2cccs2)cc1 (configuration not stated) | -2.45% (inactive) | –
81 | C/C(=C\c1cccc(Cl)c1)C(=O)c1c(C)cc(C)[nH]c1=O | 0.68% (inactive) | –
82 | COc1ccc(S(=O)(=O)N2CCN(c3ccccc3)CC2)cc1 | -2.22% (inactive) | –
83 | Cc1cccc(N2CCN(c3nc(C)cc(C)c3C#N)CC2C)c1 (configuration not stated) | -4.66% (inactive) | –
84 | CCOc1ccc(/C=C2\SC(=S)N(C(C(=O)O)c3ccccc3)C2=O)cc1OC (configuration not stated) | 16.8% (inactive) | –
85 | O=C1/C(=C/c2cccs2)SC(=S)N1c1ccccc1 | -4.85% (inactive) | –
86 | COc1ccc(OC)c(/C=C2\SC(=S)N(C(C(=O)O)c3ccccc3)C2=O)c1 (configuration not stated) | -26.1% (inactive) | –
87 | COc1cccc(/C=C2\SC(=S)N(N3CCOCC3)C2=O)c1OC | -5.48% (inactive) | –
88 | COc1ccc(/C=C2\SC(=S)N(C(C(=O)O)c3ccccc3)C2=O)c(OC)c1 (configuration not stated) | -11.9% (inactive) | –
89 | CCOc1ccc(/C=C2/SC(=S)N(C(C(=O)O)c3ccccc3)C2=O)cc1OCC (configuration not stated) | 22.1% (inactive) | –
90 | COc1cccc(/C=C2\SC(=S)N(c3cccnc3)C2=O)c1OC | 6.89% (inactive) | –
91 | O=C(O)C(c1ccccc1)N1C(=O)/C(=C\c2ccc(-c3ccccc3Cl)o2)SC1=S (configuration not stated) | 12.4% (inactive) | –
